Screens from PubChem.
USP1-UAF1 inh: blocks the human USP1/UAF1 deubiquitinase complex. recombinant USP1/UAF1, Ub-Rhodamine cleavage fluorescence. Potency, µM (highest dose often 57.1 µM), usual class: inhibitors. AID 743255. 390,000 compounds, 0.23% hits. O94782; further: nearly all actives have a fitted effect of over 60% in size
Target sequence (O94782 whole entry, looked up): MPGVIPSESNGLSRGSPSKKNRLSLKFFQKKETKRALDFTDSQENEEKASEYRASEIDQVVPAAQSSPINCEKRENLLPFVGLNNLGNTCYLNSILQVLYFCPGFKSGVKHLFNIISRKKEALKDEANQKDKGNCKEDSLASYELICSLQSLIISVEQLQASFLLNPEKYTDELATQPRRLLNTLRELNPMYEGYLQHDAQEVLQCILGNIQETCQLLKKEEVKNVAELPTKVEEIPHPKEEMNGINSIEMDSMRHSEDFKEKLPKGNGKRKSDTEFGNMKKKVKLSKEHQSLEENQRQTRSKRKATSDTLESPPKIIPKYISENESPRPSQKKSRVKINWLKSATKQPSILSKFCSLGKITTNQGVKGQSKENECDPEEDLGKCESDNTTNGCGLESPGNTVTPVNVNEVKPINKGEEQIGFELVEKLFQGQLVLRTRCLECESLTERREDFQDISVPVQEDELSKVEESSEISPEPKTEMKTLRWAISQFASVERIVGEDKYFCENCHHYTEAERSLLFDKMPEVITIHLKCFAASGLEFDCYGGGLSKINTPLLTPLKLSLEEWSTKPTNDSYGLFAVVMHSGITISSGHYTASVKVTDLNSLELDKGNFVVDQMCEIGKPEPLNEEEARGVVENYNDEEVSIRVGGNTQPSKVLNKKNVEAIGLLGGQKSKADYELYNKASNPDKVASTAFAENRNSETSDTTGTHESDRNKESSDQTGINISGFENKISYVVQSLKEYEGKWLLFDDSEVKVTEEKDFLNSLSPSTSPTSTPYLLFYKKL
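High-throughput fluorogenic screen: 1nM USP1/UAF1 complex, Ub-Rho substrate 150nM final, 50mM HEPES pH 7.8 with 0.5mM EDTA, 0.1 mg/ml BSA, 1mM TCEP and 0.01% Tween-20.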
IL1B secr inh: inflammasome signaling inhibition, IL-1 beta readout | AID 743279 | THP-1 LPS/ATP IL-1B secretion, AlphaLISA, 16 h; stronger effect = lower value | activity change, % at 57.5 µM | 360,000 compounds, 4.7% hits; in the data active means activity change below about -50%; inconclusive means mostly about -30% to -49%
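THP-1 cells pretreated 1 hr with compounds (up to 57.5 uM final), then stimulated with LPS (250 ng/mL final) plus ATP (1.25 mM final); secreted IL-1B measured by AlphaLISA after 16 hr, decreased signal indicating inhibition.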
S2 tox: cell viability loss in ATXN counter-screen; S2 cells (HEK-293 line with an ATXN2-luciferase reporter) viability, CellTiter-Fluor protease fluorescence, 24 h; Potency, µM (titrated, usually from 56.7 µM), hits mostly cytotoxic; 400,000 compounds, 0.49% hits; AID 651635; further: nearly all actives have a fitted effect of over 40% in size
ATXN2 expr inh: inhibitors of ATXN2 expression | HEK-293 ATXN2-luciferase reporter, luminescence, 24 h | Potency, µM (highest dose often 57 µM), usual class: inhibitors | 360,000 compounds, 0.72% hits; further: nearly all actives have a fitted effect of over 55% in size
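qHTS (up to 57 uM final) was run with 24 h compound exposure of reporter cells at 37 °C. Each well was multiplexed: SteadyGlo luminescence measured ATXN2-luciferase expression after a fluorogenic Gly-Phe-AFC viability readout (25 uM final).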
USP2a inh: USP2a (human) protease inhibition. USP2 core, Ub-CHOP2 coupled fluorogenic reporter, 485/531. Potency, µM (series often up to 38.3 µM), most hits filed as inhibitors. 330,000 compounds, 0.01% hits. O75604
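Deubiquitinase activity read as fluorescence (485/531 nm) after Ub-CHOP2 cleavage activates the enterokinase reporter on its substrate; USP2 core 10nM, Ub-CHOP2 and substrate 25nM each, 30min compound preincubation then 60min RT; data normalized to NEM, curves fitted.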
Each line names hits and unclear results; the compound was inactive in the other large screens. Shown are actives, neighbours in structure and some others; about 4.8% of the full set was active somewhere. Unless noted, the call rests on the fitted dose curve; in most records, active means well fitted curve in the direction sought with a large enough effect; inconclusive means small, poorly fitted or top-dose-only effect, or another doubt; inactive means no such curve, though single readings can be large; an effect the other way counts as inactive or inconclusive.

CCCCNC(=O)C(NC(=O)c1ccccc1)C(=O)c1ccccc1 (stereo not drawn)	none (no result: USP1-UAF1 inh, S2 tox, ATXN2 expr inh, USP2a inh)
OC(CNCc1ccccc1)(c1ccccc1)c1ccccc1	S2 tox inconclusive (no result: ATXN2 expr inh)
O=C(NCc1ccccc1)C(=O)NCC1CCCN1S(=O)(=O)c1cccs1 (stereo not drawn)	none
O=C(Nc1nc2ccc(F)cc2s1)c1nc(S(=O)(=O)Cc2ccccc2)ncc1Cl	S2 tox 14µM, ATXN2 expr inh inconclusive (no result: IL1B secr inh, USP2a inh)
COc1cc2cc(CN(CCc3cccc(C)c3)C(=S)NCCCN3CCOCC3)c(=O)[nH]c2cc1OC	IL1B secr inh -61.7
COc1ccc(C2(CO)OC(CO)C(O)C2O)cc1 (stereo not drawn)	none (no result: USP2a inh)
CCc1nc2sc3c(c2c(=O)n1NC(=O)CCl)CCCC3	IL1B secr inh -77
CC(C)c1ccc(NC(=O)N2CCc3ccccc3C2)cc1	IL1B secr inh -59
Cc1ccc(NC(=O)CCS(=O)(=O)c2ccc3c(c2)oc(=O)n3C)c(Br)c1	none (no result: IL1B secr inh, USP2a inh)
NC(=S)NNc1ccnc2cc(Cl)ccc12	none
CC(C)(C)NC(=O)C(c1ccc(-c2ccccc2)cc1)N(C[C@H]1CC[C@@H]([C@@H]2CC[C@H](CO)O2)O1)C(=O)c1ccc(C(C)(C)C)cc1 (stereo partly drawn)	IL1B secr inh inconclusive, S2 tox 20µM
CC(C)NC(=O)N(C)C[C@H]1Oc2c(NC(=O)Nc3ccc(C(F)(F)F)cc3)cccc2C(=O)N([C@H](C)CO)C[C@@H]1C	IL1B secr inh inconclusive, S2 tox inconclusive
O=C(CC1C(=O)N(c2ccc(Cl)cc2)C(=S)N1CCc1ccncc1)Nc1ccc(F)cc1 (stereo not drawn)	IL1B secr inh -63, ATXN2 expr inh inconclusive
O=C1CCCC2=C1C(c1cccc(Br)c1)n1nc(-c3ccco3)nc1N2 (stereo not drawn)	IL1B secr inh -94 (no result: USP2a inh)
CN(C)c1ccc(/C=C/c2cccc[n+]2[O-])cc1	USP1-UAF1 inh inconclusive (no result: IL1B secr inh, S2 tox)
N#CCCN1CCN(C(=S)c2ccc(-c3ccc(Cl)c(Cl)c3)o2)CC1	IL1B secr inh -53
Cc1cc(S(=O)(=O)N2CCN(c3ccccc3F)CC2)ccc1-n1cnnn1	IL1B secr inh -53
Fc1ccc(Cc2cn3cc(-c4ccc(F)cc4)nc3s2)cc1	S2 tox inconclusive (no result: IL1B secr inh, USP2a inh)
N#CC1CCN(C(=O)c2ccc3c(Cl)c4c(nc3c2)CCCC4)CC1	IL1B secr inh -66 (no result: ATXN2 expr inh)
CCOc1ccc(CCNC(=O)Cn2c(=O)c3cccn3c3cccnc32)cc1	IL1B secr inh -66
COC(=O)[C@@]12C[C@@H](CC(=O)NCc3ccccc3)C(=O)N(Cc3ccccc3)C1=CCC(C)(C)C2	IL1B secr inh -59.8 (no result: USP1-UAF1 inh, S2 tox, ATXN2 expr inh, USP2a inh)
COc1ccc(/C=C/C(=O)c2ccc3c4c(cccc24)CC3)cc1	IL1B secr inh -78, ATXN2 expr inh inconclusive
O=C(NC1CCCC1)C(c1ccc(F)cc1)N(Cc1ccc(F)cc1)C(=O)CCl (stereo not drawn)	IL1B secr inh -103.8
O=[N+]([O-])c1cccnc1N1CCC(c2cc(-c3ccc(Cl)cc3)n[nH]2)CC1	IL1B secr inh -85, S2 tox inconclusive, ATXN2 expr inh inconclusive
Cc1nn(-c2ccccc2)c(Cl)c1CN(C(=O)CCl)c1ccc(Cl)cc1	IL1B secr inh -113.0, S2 tox 11.2µM, ATXN2 expr inh 14.1µM
Cc1cc(=O)n(Cc2cccc(F)c2)c2c1c(C)nn2-c1cccc(F)c1	none (no result: IL1B secr inh, USP2a inh)
CN1C/C(=C/c2cccnc2)C(=O)/C(=C/c2cccnc2)C1	IL1B secr inh -101.9, S2 tox inconclusive, ATXN2 expr inh 20µM
COC(=O)c1cc2sccc2n1CC(=O)Nc1ccc(OC)c(OC)c1	none (no result: IL1B secr inh, USP2a inh)
CN(C)c1ccc(C(=C2C=CC(=[N+](C)C)C=C2)c2ccc(N(C)C)cc2)cc1	S2 tox 18µM, ATXN2 expr inh 7.7µM (no result: USP1-UAF1 inh, IL1B secr inh, USP2a inh)
Cc1ccc(Cn2ccn(Cc3ccc(C)cc3)c(=O)c2=O)cc1	none (no result: IL1B secr inh, S2 tox, ATXN2 expr inh, USP2a inh)
NC(Cc1ccc(C(F)(F)F)cc1)c1csc(NC(=O)Nc2ccccc2)n1 (stereo not drawn)	ATXN2 expr inh inconclusive (no result: USP1-UAF1 inh, S2 tox, USP2a inh)
CC(C)c1nc2cccnc2n1C1CCN(C(=O)Cn2cccn2)CC1	none (no result: USP1-UAF1 inh, IL1B secr inh, ATXN2 expr inh, USP2a inh)
Oc1c(C(c2ccccc2)N2CCCCC2)ccc2ccccc12 (stereo not drawn)	none (no result: ATXN2 expr inh, USP2a inh)
CCC(C)Nc1nc(-c2c[nH]c3ccccc23)cs1 (stereo not drawn)	USP1-UAF1 inh inconclusive, IL1B secr inh -82, S2 tox inconclusive
